TTR transcr act: increases transthyretin transcription; SH-SY5Y TTR promoter Gaussia luciferase, luminescence; 100% = recombinant luciferase protein wells; activation, % at 16.7 µM; 92,000 compounds, 1.3% hits; AID 1117267;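 active = activation above the mean of all tested compounds plus 3 SD, cut at about 9.5% in these data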;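 note: cells exposed to compounds for one day before reading; 0% = median of all test compound wells on the plate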
TTR inh HuH7: counter-screen for TTR activators: TTR transcription inhibitors in HuH7 cells. shares compounds with TTR transcr act. HuH7 TTR promoter-Gaussia luciferase reporter, luminescence. inhibition, % at 16.7 µM. 1,100 compounds, 4% hits;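 active = average inhibition above the solvent-only control wells' mean plus 3 SD, cut at about 15% in these data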;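 note: 0% = cells with DMSO only and 100% = cells with inhibitor control FD; inhibitors lower well luminescence so higher value means more inhibition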
TTR act confirm: human TTR transcription activation, confirmation; shares compounds with TTR transcr act; SHSY5Y TTR promoter Gaussia luciferase, luminescence; 100% = purified Lucia enzyme wells, no cells; activation, % at 16.7 µM; 1,100 tested, under 10 active;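 active = mean activation above a set limit taken from the earlier primary screen, cut at about 11% in these data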;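 note: 0% = DMSO-treated cells and 100% = recombinant Lucia luciferase without cells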
An asterisk follows results filed as active; x = not tested or not shown. Many of the other results were omitted from the sample, so hits are more common in it than they were.

SMILES | TTR transcr act | TTR inh HuH7 | TTR act confirm
COc1ccc(N2C(=O)/C(=C/c3cc(C)n(-c4ccc(C)cn4)c3C)C(=O)NC2=S)c(OC)c1 | 10.7* | -0.7 | -0.6
COC(=O)C1=C(c2ccc(OC)c(OC)c2)C[C@@H]2CC[C@H]1N2C(=O)NCCOc1ccccc1Cl | -2.9 | x | x
COC(=O)C1=C(c2ccc(F)cc2OCc2ccccc2)C[C@@H]2CC[C@H]1N2C(=O)NCC1CC1 | 1.3 | x | x
CCCC(=O)Nc1ccc(N2CCN(CC)CC2)c(Cl)c1 | -0.5 | x | x
OC1(c2ccc(F)cc2)CC2CCC(C1)N2Cc1nnnn1C1CCCCC1 (stereo unspecified) | 23.4* | -10.3 | 1.3
CSCCC(c1nnnn1-c1c(C)cccc1C)N1CCC(n2c(=O)[nH]c3ccccc32)CC1 (stereo unspecified) | -1.9 | x | x
CCn1c(C)cc(/C=C2\C(=O)NC(=O)N(c3ccccc3C)C2=O)c1C | 1.1 | x | x
CC(C)(OOC1(c2ccccc2)NC(=O)c2ccccc21)c1ccccc1 (stereo unspecified) | 2.0 | x | x

Screening results deposited in PubChem by The Scripps Research Institute Molecular Screening Center.
